Source: PubChem BioAssay (National Center for Advancing Translational Sciences (NCATS))
A selection: hits, their analogues and other compounds. The true share with any hit is near 9%.
JMJD2A Tudor inh: blocks the human JMJD2A Tudor domain | O75164 | AlphaScreen JMJD2A-Tudor / H3K4me3 peptide binding | Potency, µM (series often up to 114 µM), for the others: at the top dose activity change, negative = inhibition, hits mostly inhibitors | hit rate 4.4% among 390,000 | AID 504339; also: % is scaled to controls: 0 for no effect and ±100 for the full control effect; nearly all actives have a fitted effect of over 50% in size
12-LOX inh: blocks human arachidonate 12S-lipoxygenase. purified 12hLO, xylenol orange hydroperoxide absorbance. Potency, µM (titrated, usually from 108 µM), inactives show at the top dose activity change, negative = inhibition, usual class: inhibitors. AID 1671190. P18054. hit rate 1.1% among 580,000; also: % is scaled to controls: 0 for no effect and ±100 for the full control effect
Target sequence (P18054 whole entry, looked up): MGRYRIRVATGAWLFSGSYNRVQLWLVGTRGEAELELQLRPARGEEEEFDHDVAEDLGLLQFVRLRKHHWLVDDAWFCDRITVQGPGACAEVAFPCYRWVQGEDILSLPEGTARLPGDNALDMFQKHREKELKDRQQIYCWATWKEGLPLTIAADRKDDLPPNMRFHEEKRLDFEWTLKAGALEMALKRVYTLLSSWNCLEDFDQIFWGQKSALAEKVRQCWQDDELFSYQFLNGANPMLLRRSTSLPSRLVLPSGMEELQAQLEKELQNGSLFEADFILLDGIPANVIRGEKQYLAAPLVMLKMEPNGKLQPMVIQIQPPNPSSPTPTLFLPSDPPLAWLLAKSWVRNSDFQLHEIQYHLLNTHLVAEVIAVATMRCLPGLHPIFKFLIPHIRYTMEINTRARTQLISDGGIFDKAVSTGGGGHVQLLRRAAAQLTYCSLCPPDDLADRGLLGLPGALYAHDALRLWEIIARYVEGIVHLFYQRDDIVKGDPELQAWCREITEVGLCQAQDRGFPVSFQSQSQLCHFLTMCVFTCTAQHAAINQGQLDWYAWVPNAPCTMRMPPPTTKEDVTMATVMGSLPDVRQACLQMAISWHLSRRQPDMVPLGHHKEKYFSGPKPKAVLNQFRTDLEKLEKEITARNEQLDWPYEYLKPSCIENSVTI
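Purified human 12hLO at 150 nM in 25 mM Hepes, 0.01% Triton X-100, pH 7.0, preincubated 15 min at room temperature with compound. Reaction started with 40 uM arachidonic acid, 30 min at room temperature. Hydroperoxide measured by Fe-xylenol orange, 573/405 nm absorbance ratio.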
BAZ2B block: blocks human BAZ2B; AlphaScreen BAZ2B-H3K14Ac peptide displacement; Q9UIF8; hit rate 4.4% among 360,000; Potency, µM (highest dose often 114 µM), for the others: at the top dose activity change, negative = inhibition, actives largely listed as inhibitors; also: % is scaled to controls: 0 for no effect and ±100 for the full control effect; nearly all actives have a fitted effect of over 60% in size
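BAZ2B (50 nM) with biotin-H3(5-23)K14Ac peptide (50 nM) in PBS pH 7.4, 0.01% Tween-20, preformed 30 min, then compound 30 min at room temperature; top concentration 110uM. AlphaScreen streptavidin donor/nickel chelate acceptor beads (10 ug/mL final), 20 min dark, signal read.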
PLK1 PBD block: inhibitors of human PLK1 polo-box domain binding. P53350. Plk1 PBD binding of FITC phosphopeptide, fluorescence polarization. Potency, µM, inactives show max response, negative = inhibition, usual class: inhibitors. hit rate 2.8% among 360,000; also: series mostly up to about 57 µM; % is scaled to controls: 0 for no effect and ±100 for the full control effect; nearly all actives have a fitted effect of over 65% in size
HP1b chromo inh: blocks HP1-beta chromodomain binding to methylated histone tails. hit rate 0.56% among 390,000. P83916. Potency, µM (series often up to 114 µM), inactives show at the top dose activity change, negative = inhibition, hits mostly inhibitors. AlphaScreen HP1-beta / biotin-H3K9me3 peptide binding; also: nearly all actives have a fitted effect of over 70% in size
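Compound inhibition of the preformed complex between 50 nM HP1-beta and 50 nM biotinylated H3K9me3 peptide was read by AlphaScreen. Buffer was PBS pH 7.4 with 0.01% Tween-20. Incubations ran 30 min at room temperature, with 10 ug/mL donor/acceptor beads.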
G9a block: G9a (human) methyltransferase inhibition. Q96KQ7. G9a H3K9 monomethylation, AlphaScreen, 2 h. Potency, µM (series often up to 102 µM), for inactives: at the highest dose activity, negative = inhibition, most hits filed as inhibitors. hit rate 8.8% among 350,000; also: % is scaled to controls: 0 for no effect and ±100 for the full control effect; nearly all actives have a fitted effect of over 75% in size
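Enzyme 20 nM + cpd, 15 min RT; add b-H3K9 pep 500 nM / SAM 20 uM; 2 h RT; anti-H3K9me1 Ab 0.5 ug/mL + SA donor / anti-rabbit acceptor beads 20 ug/mL each, 10 min; AlphaScreen read.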
An asterisk follows results filed as active; u = inconclusive; x = no result given; [ ] = another dose, or the depositor's remark. Calls follow the shape of the dose curve; as a rule, active = well fitted curve in the direction sought with a large enough effect; inconclusive = small, poorly fitted or top-dose-only effect, or another doubt; inactive = no such curve, though single readings can be large; an effect the other way counts as inactive or inconclusive. Potency is read from the fitted curve at half-maximal effect.

SMILES | JMJD2A Tudor inh | 12-LOX inh | BAZ2B block | PLK1 PBD block | HP1b chromo inh | G9a block
O=C(Nc1cc(Cl)ccc1-n1cncn1)c1cccc(S(=O)(=O)N2CCOCC2)c1 | -11% | -15% | 8% | -8% | 35% | 26%[2.33 µM]
Oc1ccc(N=Nc2n[nH]c(-c3ccccc3)n2)cc1 | u | 1% | u | 6% | -9% | 3.2µM*
COC(=O)c1ccc(Oc2cc(C)nc(NCc3ccccc3)n2)cc1 | -7% | 16% | 4% | 0% | 27% | -47%
CCc1c(C)sc2c1CCN(C(=O)Nc1cc(C)ccc1C)C2c1ccc(OC)cc1 (stereo not drawn) | -12% | 4% | -22% | x | 21% | 1%[59 µM]
Cc1ccc(-c2nnc(SCc3nc4ccccc4[nH]3)n2Cc2ccco2)cc1 | 79µM* | -10% | u | -12% | 6% | x
Cc1nc2c(cc1C(=O)N/N=C/c1ccc(O)c(O)c1)c(=O)n(C)c(=O)n2C | 35µM* | 34% | -25% | -7% | -17% | u
CC(=O)NC1C(OCCOc2ccc(Cl)cc2C)OC(CO)C(O)C1O (stereo not drawn) | -6% | 0% | -7% | 3% | 28% | 3%
CC(C)OC(=O)CC1C(=O)NCCN1C(=S)NC(=O)c1ccccc1 (stereo not drawn) | -14% | -13% | u | -5% | 45% | 32µM*
c1coc(Cn2c(SCc3nc4ccccc4[nH]3)nnc2-c2cccs2)c1 | -33% | -25% | -5% | -13% | 21% | 50µM*
CCOC(=O)C1=C(CS(=O)(=O)c2ccc(F)c(C)c2)NC(=O)NC1c1ccc(F)c(F)c1 (stereo not drawn) | -25% | u | -6% | x | 14% | 4%[59 µM]
Oc1c(Cl)cc(CN2CCOCC2)c2cccnc12 | 11µM* | u | 7.9µM* | u | -26% | -1%[2.33 µM]
CCOC(=O)CN(C(=O)CSc1nnc(CNc2ccc(C)cc2C)o1)c1ccccc1 | u | -10% | 50µM* | -8% | -10% | -8%[59 µM]
CC(C)CN1CN(S(=O)(=O)c2cccs2)c2nc3ccccc3nc21 | x | -21% | -25% | x | x | 45µM*
CCCC(c1nnnn1C1CCCC1)N1CCN(c2ccccc2F)CC1 (stereo not drawn) | -5%[11.4 µM] | u | -30% | u | 32% | 50µM*
COc1cccc(NC(=O)c2cnc3n2CCN(Cc2ccccc2)CC3)c1 | x | 52%[176 µM] | x | x | x | x
COc1cc2c(cc1OC)C1O[C@](c3ccsc3)(C2)Oc2cc(C)n(Cc3ccccc3)c(=O)c21 | x | x | 4µM* | x | x | 13%[2.33 µM]
Cc1c(Cl)cccc1S(=O)(=O)N1CCC(C(=O)NNC(=O)C2CC2)CC1 | -3% | -2% | -15% | 24µM* | 12% | 2%
Cc1ccc(NC(=S)/C(=C(\[O-])c2ccc(F)cc2)[n+]2ccccc2)cc1 | u | -21% | u | -21% | u | 13µM*
